# Reference: the supplement of paper PMC10646978
# ± gives the standard deviation.
# Experiments:
# Conditions in all cases: modulator concentration 10 µM
# [1] = tested on: RAW-Dual (murine macrophage reporter line); experiment: NF-kB reporter (SEAP) activity fold change vs agonist alone; higher = enhanced NF-kB activity
# In short: (§1)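 Overnight stimulation with a PRR agonist followed pre-incubation for 1 hour at 37 °C with compound at 10 μM final. This was done in RAW-Dual murine macrophage reporter cells seeded at 50 000 per well in 384-well plates. NF-κB (SEAP, QUANTI-Blue absorbance at 620 nm) and IRF (Lucia luciferase, QUANTI-Luc luminescence) were read from the supernatant. Each reporter's fold change relative to the mean agonist-only control on the same plate was averaged over replicate plates.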
# [2] = tested on: RAW-Dual (murine macrophage reporter line); experiment: IRF reporter (Lucia luciferase) activity fold change vs agonist alone; higher = enhanced IRF activity
# In short: as §1
# [3] = tested on: RAW-Dual (murine macrophage reporter line); experiment: viability score (confluency relative to resting cells, overnight) (fraction); higher = more viable, active = viable (0.7 or more)
# In short: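 In 384-well plates, RAW-Dual macrophages received compound at a final 10 μM overnight. Two confluency masks were then made with IncuCyte software from IncuCyte images of all imaged wells. The viability score is defined as confluency relative to resting cells. Passing the cutoff required both masks to lie above 70% of resting cells.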
# [4] = agonist: CpG ODN 1826 0.5 ug/mL
Structure (SMILES),"NF-kB reporter [1, 4]",NF-kB reporter ([1]; agonist: LPS 0.1 ug/mL),NF-kB reporter ([1]; agonist: MPLA […]),IRF reporter ([2]; agonist: 3'3'-cGAMP 10 ug/mL),IRF reporter ([2]; agonist: LPS 0.1 ug/mL),IRF reporter ([2]; agonist: MPLA […]),viability score [3]
Cc1ccc2nc(NC(=O)CSc3nc4c(c(=O)n3-c3ccccc3)SCC4)sc2c1,0.845 ± 0.11,0.887 ± 0.1,0.853 ± 0.081,0.662 ± 0.021,1.16 ± 0.14,1.27 ± 0.18,1.02 (active)
O=C(CC1Sc2ccccc2NC1=O)Nc1ccccc1 (stereo not drawn),0.945 ± 0.084,0.877 ± 0.071,1.03 ± 0.18,0.754 ± 0.11,1.32 ± 0.29,1.41 ± 0.38,1.02 (active)
C#CCOC(=O)CCCC(=O)Nc1ccc([N+](=O)[O-])cc1Cl,0.957 ± 0.066,1.01 ± 0.067,0.975 ± 0.062,1.01 ± 0.036,1.59 ± 0.11,1.3 ± 0.21,0.999 (active)
CC(=O)Oc1ccc2c(C)c(Cl)c(=O)oc2c1C,1.14 ± 0.24,1.01 ± 0.08,0.96 ± 0.1,0.93 ± 0.024,1.25 ± 0.19,1.19 ± 0.16,1.01 (active)
CN1C[C@@H]2c3ccccc3Oc3ccc(Cl)cc3[C@H]2C1.O=C(O)/C=C\C(=O)O,0.164 ± 0.03,0.821 ± 0.14,0.908 ± 0.14,0.475 ± 0.044,0.914 ± 0.088,1.07 ± 0.13,0.252 (inactive)
O=C(Nc1ccc(NS(=O)(=O)c2ccc(Cl)cc2)cc1)c1ccccc1,1 ± 0.082,1.03 ± 0.091,0.911 ± 0.07,0.977 ± 0.03,1.26 ± 0.091,0.955 ± 0.3,1.02 (active)
COc1ccc(C=C2C(=O)N(c3ccc(C(=O)O)cc3)N=C2C)cc1,0.794 ± 0.082,0.977 ± 0.072,1.02 ± 0.092,0.934 ± 0.052,1.22 ± 0.099,1.21 ± 0.17,1.01 (active)
O=C(NCCC(CCO)c1ccccc1)Nc1c(F)cccc1F (stereo not drawn),0.929 ± 0.078,1.02 ± 0.11,0.898 ± 0.041,0.972 ± 0.059,1.05 ± 0.084,0.978 ± 0.075,0.98 (active)
CC(C(=O)O)c1ccc2c(c1)CC(=O)c1ccccc1S2 (stereo not drawn),1.19 ± 0.18,1.19 ± 0.43,0.977 ± 0.06,1.03 ± 0.032,1.26 ± 0.42,1.22 ± 0.13,0.988 (active)
COC(=O)C1=CN(CC2CCCO2)C=C(C(=O)OC)C1c1ccc2c(c1)OCO2 (stereo not drawn),1.03 ± 0.12,1.1 ± 0.093,1.02 ± 0.071,1.07 ± 0.036,1.46 ± 0.16,1.12 ± 0.089,1.01 (active)
O=c1cc(-c2ccc(O)c(O)c2)oc2cc(O)cc(O)c12 [Prestw-870],1.08 ± 0.18,1.21 ± 0.12,2 ± 0.16,0.181 ± 0.0054,0.663 ± 0.14,0.61 ± 0.065,0.995 (active)
Cn1c(=O)[nH]c2nnc(-c3ccncc3)nc2c1=O,0.815 ± 0.07,0.872 ± 0.077,1.07 ± 0.12,0.935 ± 0.05,1.32 ± 0.15,1.47 ± 0.2,1.02 (active)
O=C(Oc1ccc(O)c(CO)c1)c1ccccc1,1.15 ± 0.12,1.08 ± 0.071,1.06 ± 0.086,0.637 ± 0.1,0.888 ± 0.098,0.769 ± 0.16,1 (active)
COc1cccc(-n2c(SCc3ccc(F)cc3)nc3c([nH]c4ccccc43)c2=O)c1,0.568 ± 0.034,1.14 ± 0.077,0.693 ± 0.06,0.717 ± 0.033,1.33 ± 0.15,0.902 ± 0.13,0.972 (active)
